# Experimental data: PubChem BioAssay (NCI)
# Compounds without any hit were thinned out: in the full panel of roughly 83,000, 20% have a hit.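 Note: values are percent growth. 100 is the growth of untreated cells, values between 100 and 0 indicate rising inhibition; between -100 and 0 indicates cell death.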 A number with no mark means an inactive call. The source made the active and inactive calls. The calls were made as follows: active = growth percent below 10; inactive = the rest.
# System: HS 578T breast
# Test: NCI-60 one-dose screen, 48 h (100 = growth as untreated, 0 = no growth, -100 = all killed)
# Details: 10 µM unless noted
row,Compound,growth
1,CCCCCN1C=C/C(=C\C(=O)N(C)c2ccc(Oc3ccccc3)cc2)c2ccccc21,99.5%
2,O=C1Nc2cc(-c3ccc(NC(=O)C4CC4)cc3)ccc2/C1=C/c1ccc[nH]1,110%
3,COc1cc2nc(-c3ccc(Cl)cc3)cc(OCCCN3CCCC3)c2cc1OC,68.6%
4,CCCOC(=O)N[C@H]1CCc2c(Cl)c(OC)c(OC)c(OC)c2-c2ccc(SC)c(=O)cc21,9.75% (active)
5,CCCCCCOc1ccc(/C=N/Nc2cc(C)nc3ccc(Cl)cc23)cc1,28.5%
6,Nc1c(C(=O)Nc2cccc3cnccc23)sc2nc3c(cc12)CN(Cc1ccccc1)CC3,104%
7,CCCCOc1ccc(/C(C)=N/Nc2cc(C)nc3ccc(Br)cc23)cc1,96.6%
8,Cc1cnc(C(=O)Nc2nc3ccc(S(=O)(=O)Nc4ccc(C(C)(C)C)cc4)cc3[nH]2)cn1,4.25% (active)
9,CCN1CCN(CCNc2nccc(-c3c(-c4cccc(OC)c4)nc4occn34)n2)S1(=O)=O,114%
10,CCCCOc1ccc(/C=N/Nc2cc(C)nc3ccc(Br)cc23)cc1,86.8%
11,O=c1[nH]nc(-c2ccccc2)c2sc3ncc(-c4ccc(Br)cc4)n3c12,32.4%
12,O=C(Nc1ccc(NC(=O)c2cc(=O)[nH]c3ccccc23)cc1)Nc1cccc(Cl)c1,93.5%
13,N#Cc1cc(-c2nc3ccccc3s2)c(=O)n(NS(=O)(=O)c2ccccc2)c1N,101%
14,Oc1ccc(C(c2ccc(O)cc2)c2ccc(Br)cn2)cc1,-35.6% (active)
15,CCOC(=O)[C@@H]1CCCN(S(=O)(=O)c2ccc(S(=O)(=O)N(CC)CC)c(F)c2)C1,93.5%
16,N#Cc1cccc(-c2ccc3c(c2)NC(=O)/C3=C\c2ccc[nH]2)c1,92.1%
17,O=[N+]([O-])c1cc(Br)c2cccc3c2c1CC3,130%
18,NS(=O)(=O)c1ccc(Cn2c(SCC(=O)N/N=C/c3ccccc3O)nc3ccccc3c2=O)cc1,71.6%
19,CCNC(=O)Oc1ccc(/C(=C(\C)c2ccccc2)c2ccc(OCCN(CC)CC)cc2)cc1,69%

row,Compound,growth
1,COc1ccc(C(=O)/C=C/c2cc3ccccc3n3nnnc23)cc1,106%
2,O=C(N/N=C/c1ccc(Oc2ccccc2)cc1)c1cnn2c1NC(c1ccccc1)C2 (stereo not drawn),32.3%
3,NC1=NN=C(N)C1=Cc1cc2ccccc2n2nnnc12,94.7%
4,CCSCC1CC(O)(c2ccccc2)CC(c2ccc(F)cc2)O1 (stereo not drawn),-14.8% (active)
5,Cc1cccc(NC(=O)Nc2ccc(-n3cnc4cc(-c5ccc(O)cc5)ccc43)cc2)c1,82%
6,COc1ccc(/C=C(\C#N)n2nc3cccc(F)c3n2)cc1,104%
7,Nc1n[nH]c2cccc(C#Cc3cccc(C(=O)Nc4cccc(C(F)(F)F)c4)c3)c12,40.5%
8,O=C(Nc1ccccc1C(=O)N/N=C(\c1ccccc1)c1ccccn1)c1ccc(F)cc1,59.9%
9,C=C1C(=O)O[C@H]2[C@H]1CC/C(C(=O)NCCCCCNC(=O)/C1=C/CC[C@@]3(C)O[C@H]3[C@H]3OC(=O)C(=C)[C@@H]3CC1)=C\CC[C@@]1(C)O[C@@H]21,104%
10,N#Cc1c(NCc2ccccc2I)sc2c1CCCCC2,93.3%
11,C=C1C(=O)O[C@H]2[C@H]1CC/C(COC(=O)NCC(C)c1ccc(CC(C)C)cc1)=C\CC[C@@]1(C)O[C@@H]21 (stereo partly drawn),16%
12,Cc1cc(C(=O)/C=C/c2ccc[nH]2)ccc1-n1ccc(C(F)(F)F)n1,94.3%
13,C=C1C(=O)O[C@H]2[C@H]1CC/C(CNC(=O)/C=C/c1cccc(OC)c1)=C\CC[C@@]1(C)O[C@@H]21,73.1%
14,COc1cc(/C=N/NC(=O)c2cnn3c2NC(c2ccccc2)C3)ccc1Oc1ccccc1 (stereo not drawn),37.8%
15,COc1cc(C2=C(c3cn(C)c4ccccc34)COC2=O)cc(OC)c1OC,-6.29% (active)
16,COc1cc(/C=C\C(=O)O)ccc1OCc1ccccc1,101%
17,COc1cc2c(=O)n(CCN)c3c4cc5c(cc4ccc3c2cc1OC)OCO5,25.8%
18,CCCCCN1C=C/C(=C\C(=O)N(C)c2ccc(OC(F)(F)F)cc2)c2ccccc21,90.5%
19,CN(C)CC(O)c1ccc(/C=C/c2ccc(Cl)cc2)cc1 (stereo not drawn),-26.3% (active)
